According to PubChem BioAssay AID1948 (National Center for Advancing Translational Sciences (NCATS), 2009):
Out of some 110,000 compounds screened, about 20 (0.02%) were called active. Where a call stands in place of a potency, no number is given. About 2% were inconclusive and are not listed. Calls follow the shape of the dose curve; as a rule, active = well fitted activation curve with a large enough effect; inconclusive = small, poorly fitted or top-dose-only effect; inactive = no such curve, though single readings can be large or run the other way. This excerpt belongs to a sample that is enriched for actives.

Test: qHTS Assay for Compounds that Induce Erasure of Genomic Imprints
Details: mouse ES Peg3-LacZ reporter, beta-gal luminescence, 40 h; series mostly up to 10.9 µM
Excerpt: qHTS Assay for Compounds that Induce Erasure of Genomic Imprints NIH Chemical Genomics Center [NCGC] NIH Molecular Libraries Screening Centers Network [MLSCN] Assay Submitter (PI): JEFFRIES, SEAN, NCGC, University of Cambridge NCGC Peg3 Imprinting Assay Overview Genomic imprinting is the epigenetic process whereby genes are expressed in a parent of origin fashion. […] Unlike some forms of epigenetic silencing that can be overcome by overexpression of transcription factors, genomic imprinting stably represses the expression of one allele despite potentially high levels of expression from the other allele. […] During mouse embryonic day 11.5 imprints are erased in PGCs so that sex specific imprints can be reestablished during gametogenesis. Embryonic germ (EG) cells can be derived from developing PGCs at embryonic day 11.5 and these cells often lack genomic imprints. […] Embryonic stem (ES) cells are a cell type similar to EG cells in phenotype and transcriptional profile, yet ES cells maintain genomic imprints. This similarity between ES and EG cells prompted us to use ES cells to look for factors which could induce imprint erasure. To investigate the stability of genomic imprinting, ES cells were derived from mice with an insertion of a LacZ-Neomycin reporter construct in the Peg3 locus. Peg3 is an imprinted locus where gene expression is restricted to the paternal allele. […] Using LacZ expression we are able to monitor the state of the Peg3 imprint. In order to dissect the mechanisms involved in imprint erasure using a forward chemical genetics approach we developed a cell based phenotype assay using an endogenous silence imprinted locus. This assay utilizes maternally inherited Peg3LacZ-Neo ES cells by monitoring the LacZ expression from the normally silent Peg3 allele. To facilitate screening, high-density feeder-free ES cell culture has been optimized so that ES cells can be grown in 1536 for over four days without feeding or washes. The assay uses a luminescence based read out for LacZ activity and is a homogenous assay optimal for HTS.
NCGC Peg3 Imprinting Assay Protocol Summary ES cell lines were derived from blastocysts taken from Peg3LacZ-Neo x129 matings. Lines were sexed and genotyped for the Peg3LacZ-Neo allele. Female cells carrying the reporter allele were used in this study. Cells were derived on a layer of mouse embryonic fibroblasts and passaged multiple times before switching to feeder free culture. Cells were maintained feeder free on gelatin coated dishes in DMEM/F12 media supplemented with 15% FBS, 2mM L-glutamine, 100 units/ml penicillin, 100ug/ml streptomycin, 0.1mM MEM nonessential amino acids, 1mM sodium pyruvate, 0.1% sodium bicarbonate, 0.1mM 2-Mercaptoethanol, and 400 units/ml leukemia inhibitory factor (LIF) at 37C with 5% CO2. The assay was performed in 1536-well format. A single luminescence read was taken at the end of the assay and the data was normalized by plate to internal negative controls. Maximum efficacy and AC50 values were calculated from dose-response data using the standard Hill equation. 1536 well plates were filled with 0.5ul of 0.1% gelatin per well, spun down and incubated for at least 30 min at 37C. The ES cells were then trypsini Peg3 1536-well assay protocol: (1)Plate 0.5ul/well 0.1% gelatin in white tissue culture treated 1536-well plates, spin and incubate at 37C for at least 30 min. (2)Add 5ul/well (300 cells) of ES cell suspension from freshly trypsinized cells and incubate at 37C, 5% CO2 for 40 hours. (3)Add 5ul/well of freshly prepared BetaGlo solution and incubate at room temperature for 5 minutes. (4)Read luminescence on the ViewLux plate reader. Keywords Genomic Imprinting, Germ Cells, Embryonic Stem Cell, DNA Methylation, Peg3, qHTS, NIH roadmap, NCGC
Potency is read from the fitted curve at half-maximal effect.

Compound | Potency
COc1cccc(CNCCSc2nnnn2C)c1OCc1ccccc1Cl | inactive
O=S(=O)(c1ccc2nc(N3CCN(c4cccc(Cl)c4)CC3)ccc2c1)N1CCCCC1 | inactive
Cc1nc2cnc(Nc3ccccc3)nc2n(C[C@H]2CCCO2)c1=O | inactive
COc1cc(OC)c(NC(=O)c2nc(-c3ccncc3)no2)cc1Cl | inactive
Fc1ccccc1Oc1ncnc2c1oc1ccccc12 | inactive
O=C(c1cccs1)c1cn(CCOc2ccc(Cl)cc2)c2ccccc12 | inactive
CC(C)S(=O)(=O)c1oc(-c2ccc(F)cc2)nc1S(=O)(=O)c1ccc(F)cc1 | inactive
Cc1ccc2nc(COc3ccccc3NC(=O)Nc3ccc(F)c(Cl)c3)cc(=O)n2c1 | inactive
Cc1nc2ccn(Cc3cccnc3)c(=O)c2cc1C(=O)N1CCN(c2ccccc2F)CC1 | inactive
COc1ccc(Cc2nc3ccc(C(=O)NCc4ccccc4C)cc3o2)cc1 | inactive
CCCNc1ncnc2c1c(-c1ccccc1)cn2-c1ccc(OCC)cc1 | inactive
C#CC(C)(CC)NC(=O)Cn1nnc(-c2ccc(OCc3c(F)cccc3Cl)cc2)n1 (configuration not stated) | inactive
CCOc1ccccc1NC(=O)CCn1cnnn1 | inactive
Cc1ccc(OCCSc2nc(C)c(Cc3ccccc3)c(=O)[nH]2)cc1 | inactive
CCOc1ccc(CNC(=O)c2ccc(CS(=O)c3ccccc3)o2)cc1 (configuration not stated) | inactive
Cc1cccc(C(C)C)c1NC(=O)C(NS(=O)(=O)c1cccc2nsnc12)c1ccccc1 (configuration not stated) | inactive
Cc1ccc(S(=O)(=O)N(CC(=O)Nc2ccc(Cl)cc2Cl)c2ccccc2C)cc1 | inactive
Cc1ccc(C)c(N2CCN(C(c3ccccc3)c3nnc(-c4ccccc4)o3)CC2)c1 (configuration not stated) | inactive
Cc1c(Cl)cccc1NC(=O)CCS(=O)(=O)c1ccc2c(c1)oc(=O)n2C | inactive
O=c1cnc2cnc(Nc3ccccc3)nc2n1Cc1ccc(F)cc1 | inactive
Cn1nnnc1SCCCNCc1cccc(OCc2ccc(Cl)cc2)c1 | inactive
COc1ccccc1-n1c(-c2ccc(C)cc2)cn2c3c(=O)n(C)c(=O)n(C)c3nc12 | inactive
COc1cccc(-c2nnc3n(CCc4ccccc4)c(=O)c4ccccc4n23)c1O | inactive
CC(=O)[C@H](C(c1ccccc1)N1CCOCC1)N1CCOCC1 (some centres not stated) | inactive
COc1ccccc1CNC(=O)NCc1noc2ccc(C)cc12 | inactive

Compound | Potency
COc1cccc(-c2nc(S(=O)(=O)c3ccc(C)cc3)c(NCc3ccccc3)o2)c1 | inactive
CC(=O)Nc1cc(C(=O)NCc2ccc(F)cc2Cl)ccc1Sc1ccc(Cl)cc1 | inactive
CCc1cccc(NC(=O)CSc2nccn2C)c1 | inactive
O=C(NCCc1ccc(Cl)cc1)c1ccc2c(c1)N(Cc1ccc(F)cc1)C(=O)CS2 | inactive
Cc1ccc(C(=O)COC(=O)C(Cc2c[nH]c3ccccc23)NC(=O)c2ccc(Br)cc2)cc1 (configuration not stated) | inactive
CCOc1cc(-c2nnc(SCC(=O)NC3CCCC3)nc2-c2ccc(OC)c(OCC)c2)ccc1OC | inactive
CCOc1ccccc1NC(=O)CCS(=O)(=O)c1cccc2nsnc12 | inactive
O=C(Nc1c(C(=O)N2CCN(c3ccc(F)cc3)CC2)oc2ccccc12)c1ccco1 | inactive
COc1ccc(NC(=O)CSc2nnc(-c3nnn(-c4ccc(F)cc4)c3C)o2)cc1 | inactive
Cc1ccc(CCNC(=O)c2nnc(Cc3cccc(F)c3)o2)cc1 | inactive
CCN(c1ccc(Cl)cc1)S(=O)(=O)c1nnc(NC(=O)c2ccco2)s1 | inactive
CCOC(=O)c1c(N)n(-c2cccc(C)c2C)c2nc3ccccc3nc12 | inactive
COc1ccccc1CNCc1ccc(C(=O)O)s1 | inactive
Cc1ccccc1NC(=O)Cn1c(=O)n(CC2CCC(C(=O)NCCc3ccccc3)CC2)c(=O)c2ccccc21 (configuration not stated) | inactive
Cc1cc(Cl)ccc1OCC(=O)N(Cc1ccc(N(C)C)cc1)C1CCS(=O)(=O)C1 (configuration not stated) | inactive
Cc1ccc(C)c(N2CCN(C(=O)Cn3ncc4c(=O)oc5ccc(C)cc5c43)CC2)c1 | inactive
COc1ccccc1NC(=O)c1oc2ccccc2c1NC(=O)COc1ccccc1OC | inactive
COc1ccc(CN2C(=O)C(NC(=O)c3cccc(C)c3)(C(F)(F)F)N=C2c2ccccc2)cc1 (configuration not stated) | inactive
CCOc1ccc(OCC)c(NC(=O)c2c(C)nn(-c3ccccc3)c2-n2cccc2)c1 | inactive
CCOc1ccc(NC(=O)c2cc(S(=O)(=O)N3CCCC3)c[nH]2)cc1 | inactive
CCCCNC(=O)CSc1nc2cc3c(cc2c(=O)n1CCCCCC(=O)NCc1ccc2c(c1)OCO2)OCO3 | inactive
Cn1c(=O)c2c(nc(SCC(=O)Nc3ccc(F)cc3)n2Cc2ccccc2)n(C)c1=O | inactive
Cc1ccc(NC(=O)Nc2sc3nc4n(c(=O)c3c2C)CCC(C)CC4)c(Cl)c1 (configuration not stated) | inactive
Cc1c(Cl)cccc1NC(=O)C(=O)NCCc1csc2nc(-c3ccccc3F)nn12 | inactive
Cc1cccc(CC(=O)Nc2cccc(-c3cn4cccnc4n3)c2)c1 | inactive

Compound | Potency
Cc1nc2cnc(Nc3ccccc3)nc2n(Cc2ccc(F)cc2)c1=O | 3.16 µM (active)
COc1ccccc1CNC(=O)c1ccc(CS(=O)c2ccccc2Cl)o1 (configuration not stated) | inactive
COc1ccc(Br)cc1C1CC(=O)Nc2c1c(C)nn2-c1nc(C)cc(C)n1 (configuration not stated) | inactive
CCOc1ccccc1NC(=O)Cn1c(=O)n(-c2cccc(C)c2)c(=O)c2c1c1cc(OC)ccc1n2C | inactive
COc1cc(OC)cc(-c2nc3nc(C)c(CCC(=O)Nc4ccc(C)cc4)c(C)n3n2)c1 | inactive
CCSc1nnc2c(n1)OC(c1ccc(OCC(=O)O)cc1)Nc1ccccc1-2 (configuration not stated) | inactive
CC1CCN(S(=O)(=O)c2ccc3c(ccn3CCC(=O)NCc3ccc(N(C)C)cc3)c2)CC1 | inactive
CCSc1ncc(Cl)c(C(=O)Nc2c(C(=O)c3ccccc3)oc3ccccc23)n1 | inactive
CCN1CCc2nc3sc(C(=O)Nc4ccccc4OC(F)(F)F)c(N)c3cc2C1 | inactive
COc1cccc(Cn2c(CNS(=O)(=O)c3ccc(Cl)s3)nc3cccnc32)c1 | inactive
COc1cc(OC)c(NC(=O)N2CC3CCCN3c3ccccc32)cc1Cl (configuration not stated) | inactive
Cc1c(-c2nsc(NC(=O)c3cccc(Cl)c3)n2)nnn1-c1ccccc1C(F)(F)F | inactive
COc1ccc(OC)c(CNC(=O)CN2C(=O)CCn3nc(-c4cn(C)c5ccccc45)cc32)c1 | inactive
COc1ccc(OC)c(NC(=O)/C=C/c2ccc(C)o2)c1 | inactive
COc1ccc(Cl)cc1NC(=O)CSc1nc(-c2cccs2)cc(C(F)(F)F)n1 | inactive
COc1ccc(S(=O)(=O)NCCSc2nnnn2-c2ccccc2)cc1 | inactive
CCC(=O)N1CCc2cc(S(=O)(=O)NC(C(=O)Nc3ccc(C(C)=O)cc3)C(C)C)ccc21 (configuration not stated) | inactive
COc1ccc(OC)c(NC(=O)CN2CCCN(Cc3cc(C)ccc3C)S2(=O)=O)c1 | inactive
CCc1nn(CC(=O)N2CCN(c3ccc(Cl)cc3)CC2)c(=O)c2cc3occc3n12 | inactive
COc1cc(C(=O)Nc2ccc(OCc3cc(=O)n4ccc(C)cc4n3)cc2)cc(OC)c1OC | inactive
CCc1nn(CC(=O)NCC(C)c2ccccc2)c(=O)c2cc3occc3n12 (configuration not stated) | inactive
Cc1ccc(-c2cn3c(n2)sc2cc(C(=O)NCc4cccs4)ccc23)c(C)c1 | inactive
Cc1c(C(=O)NCc2ccccc2Br)oc2ccc3c(c12)C(=O)CC(C)(C)O3 | inactive
O=C(C1CCC(Cn2c(=O)c3sccc3n(Cc3ccccc3F)c2=O)CC1)N1CCCCC1 (configuration not stated) | inactive
COc1ccc(-c2nc3ccccc3o2)cc1NC(=O)c1cc([N+](=O)[O-])ccc1N1CCOCC1 | inactive

Compound | Potency
CCOC(=O)c1ccc(-c2ccc(/C=C(\C#N)C(=O)Nc3ccc(OCC)cc3)o2)cc1 | inactive
CCCOc1ccc(NC(=O)CC2C(=O)N(c3ccccc3)C(=O)N2Cc2ccco2)cc1 (configuration not stated) | inactive
CC(=O)OC1=C(C(C)=O)N(Cc2ccccc2)S(=O)(=O)c2ccccc21 | inactive
COc1ccc2c(c1)C=C(C(=O)NCc1cc(Br)ccc1OC)CO2 | inactive
CCCn1c(NCc2ccccc2F)nc2ccccc21 | inactive
CCc1nn(CC(=O)Nc2cccc(C)c2C)c(=O)c2cc3sccc3n12 | inactive
CC(Sc1oc(-c2ccco2)nc1S(=O)(=O)c1ccc(Br)cc1)c1ccccc1 (configuration not stated) | inactive
COc1ccc(CCn2cc3c(c2-c2ccc(Br)cc2)c(=O)n(C)c(=O)n3C)cc1OC | inactive
Cc1cc2c(cc1C)C(c1cccc(OC(C)C)c1)CC(=O)N2 (configuration not stated) | inactive
COC(=O)c1cnc(N2CCN(c3ccccc3OC)CC2)c2ccccc12 | inactive
CC(=O)c1c(C)n(S(=O)(=O)c2ccc(Cl)cc2)c2ccc(NS(=O)(=O)c3ccc(Cl)cc3)cc12 | inactive
COc1ccc(N2CCN(S(=O)(=O)c3ccc(-c4coc(C)n4)cc3)CC2)cc1 | inactive
CCC(=O)N1CCc2cc(Br)cc(S(=O)(=O)CCC(=O)NCCc3ccc(OC)c(OC)c3)c21 | inactive
CC1CCC2(CC1)N=C(c1ccccc1)C(=O)N2CC(=O)Nc1ccc(F)c(Cl)c1 (configuration not stated) | inactive
Cc1cc(NC(=O)c2cccc(Cl)c2)ccc1-c1cc2ccccc2oc1=O | inactive
Cc1ccccc1C(=O)Nc1sc2c(c1C(=O)N1CCC(C)CC1)CCCC2 | inactive
CCCCN(C)c1nnc(NC(=O)Nc2ccc(Br)c(C)c2)s1 | inactive
Cc1cccc(NC(=O)c2cc(S(=O)(=O)N3CCC4(CC3)OCCO4)ccc2F)c1 | inactive
O=C(O)c1ccc2c(c1)N(Cc1ccc(F)cc1)C(=O)c1ccccc1S2=O (configuration not stated) | inactive
CCOC(=O)C1CCCN(C(=O)c2ccc3c(c2)sc2nc(-c4ccc(CC)cc4)cn23)C1 (configuration not stated) | inactive
CSc1nc(=O)c2c(n1C)NC(=O)CC2c1ccccc1OC(C)C (configuration not stated) | inactive
COc1ccc(Cl)cc1S(=O)(=O)N1CCC(c2ccncc2)CC1 | inactive
